Data taken from the supplement of paper PMC10849652.
About 7,900 targets were measured; listed, in parts, are those with a hit and a random draw of the rest. About 0.6% of all pairs of compound and target were hits.

Key:
Assay in all cases: log2 fold change, soluble protein after heating vs DMSO (PISA); higher = thermal stabilisation; K562 cells, 10 uM, 30 min; active = over 0.2 and 3.5 SD of the protein, either way, in both replicates (recomputed)
IRAK-1-4 Inhibitor I = compound: C1COCCN1CCN2C3=CC=CC=C3N=C2NC(=O)C4=CC(=CC=C4)[N+](=O)[O-] [IRAK-1-4 Inhibitor I]
Method in brief: (§1)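 K562 cells at 2×10^6 cells/mL were treated with 10 μM compound for 30 min. Aliquots were heated for 3 min across 48°C-58°C, pooled, and extracted in PBS with 0.5% NP-40 at 4°C; soluble protein was the supernatant after 21,000xg for 90 min. Soluble protein was quantified by TMTpro 16plex LC-MS/MS with channel sums equalised, and reported as log2 fold change in thermal stability against DMSO controls, with values from duplicates.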

ibrutinib = compound: C=CC(=O)N1CCC[C@@H](n2nc(-c3ccc(Oc4ccccc4)cc3)c3c(N)ncnc32)C1 [ibrutinib]
Method in brief: as §1

[1] = compound: CC(=O)c1cnc2ccc(-c3cc(Cl)c(O)c(Cl)c3)nc2c1N[C@H]1CC[C@H](CN(C)C)CC1
Method in brief: as §1

ralimetinib = compound: CC(C)(C)Cn1c(N)nc2ccc(-c3[nH]c(C(C)(C)C)nc3-c3ccc(F)cc3)nc21 [ralimetinib]
Method in brief: as §1

[2] = compound: CC(C)(O)CC(=O)NCCn1ccc2ncnc(Nc3ccc(Oc4cccc(C(F)(F)F)c4)c(Cl)c3)c21
Method in brief: as §1

[3] = compound: CC(C)C1=C2N=C(C=C(N2N=C1)NCC3=CC=CC=C3)NCCCCCCN
Method in brief: as §1

[4] = compound: CC(C)C[C@@H](C=O)NC(=O)[C@H](CC(C)C)NC(=O)[C@H](CC(C)C)NC(=O)OCc1ccccc1
Method in brief: as §1

pinometostat = compound: CC(C)N(C[C@H]1O[C@@H](n2cnc3c(N)ncnc32)[C@H](O)[C@@H]1O)[C@H]1C[C@@H](CCc2nc3cc(C(C)(C)C)ccc3[nH]2)C1 [pinometostat]
Method in brief: as §1

[5] = compound: CC1=C(C(CC(=O)N1)C2=CC=C(C=C2)C(F)(F)F)C(=O)NC3=C(C=C4C(=C3)C=NN4)F
Method in brief: as §1

[6] = compound: CC1=C(C2=C(C=C1)C(=O)C3=CC=CC=C3N2CCCN)C
Method in brief: as §1

Measured: log2 fold change

POGLUT1 (UniProt Q8NBL1)
Chain of UniProt Q8NBL1 (Q8NBL1 whole entry, looked up): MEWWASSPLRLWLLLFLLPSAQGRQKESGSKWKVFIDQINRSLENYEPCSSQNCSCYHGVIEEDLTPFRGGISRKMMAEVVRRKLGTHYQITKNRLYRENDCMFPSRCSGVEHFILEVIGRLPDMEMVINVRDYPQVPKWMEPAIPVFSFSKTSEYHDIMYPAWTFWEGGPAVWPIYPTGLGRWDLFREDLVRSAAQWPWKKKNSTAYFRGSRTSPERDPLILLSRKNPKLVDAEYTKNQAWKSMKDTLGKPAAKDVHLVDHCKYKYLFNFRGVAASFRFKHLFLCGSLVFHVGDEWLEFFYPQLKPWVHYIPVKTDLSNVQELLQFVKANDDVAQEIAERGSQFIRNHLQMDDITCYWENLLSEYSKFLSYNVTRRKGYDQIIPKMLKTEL
inactive: IRAK-1-4 Inhibitor I -0.032 | ibrutinib -0.03 | [1] -0.047 | ralimetinib 0.162 | [2] 0.058 | [3] 0.055 | [4] -0.106 | pinometostat 0.026 | [5] 0.009 | [6] 0.016

POLR2A (UniProt P24928)
inactive: IRAK-1-4 Inhibitor I -0.029 | ibrutinib 0.054 | ralimetinib 0.011 | [2] -0.065 | [3] 0.19 | [4] 0.005 | pinometostat -0.004 | [5] -0.046 | [6] 0.033
active: [1] 0.342

PSMD5 (UniProt Q16401)
inactive: IRAK-1-4 Inhibitor I 0.04 | ibrutinib -0.004 | [1] 0.047 | ralimetinib -0.013 | [2] -0.033 | [3] -0.106 | [4] -0.061 | pinometostat -0.003 | [5] 0 | [6] -0.042

PRKCA (UniProt P17252)
active: [1] -0.595
inactive: IRAK-1-4 Inhibitor I 0.012 | ibrutinib -0.02 | ralimetinib -0.039 | [2] -0.02 | [3] -0.035 | [4] 0.104 | pinometostat -0.015 | [5] 0.011 | [6] 0.064

PLCG1 isoform 2 (UniProt P19174)
inactive: IRAK-1-4 Inhibitor I -0.079 | ibrutinib 0.03 | [1] 0.041 | ralimetinib -0.042 | [3] -0.23 | [4] 0.007 | pinometostat 0.069 | [5] 0.023 | [6] -0.027
active: [2] -0.362

PRKCE (UniProt Q02156)
active: [1] -0.468
inactive: IRAK-1-4 Inhibitor I -0.02 | ibrutinib -0.013 | [2] -0.026 | [3] -0.153 | pinometostat -0.051 | [5] -0.059 | [6] -0.009

PTGR2 (UniProt Q8N8N7)
Chain of UniProt Q8N8N7 (Q8N8N7 whole entry, looked up): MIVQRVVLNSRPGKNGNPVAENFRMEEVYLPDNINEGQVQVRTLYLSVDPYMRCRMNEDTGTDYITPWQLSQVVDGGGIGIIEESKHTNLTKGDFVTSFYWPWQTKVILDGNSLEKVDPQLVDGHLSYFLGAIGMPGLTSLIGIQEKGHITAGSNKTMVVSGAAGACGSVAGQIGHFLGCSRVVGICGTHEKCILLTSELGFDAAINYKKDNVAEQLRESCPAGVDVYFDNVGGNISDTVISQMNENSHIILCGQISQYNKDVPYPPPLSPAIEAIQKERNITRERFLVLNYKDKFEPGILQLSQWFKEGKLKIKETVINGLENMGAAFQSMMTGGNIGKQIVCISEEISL
inactive: IRAK-1-4 Inhibitor I 0 | ibrutinib 0.321 | [1] -0.328 | ralimetinib -0.016 | [2] -0.042 | [3] 0.121 | [4] 0.001 | pinometostat 0.074 | [5] 0.005 | [6] 0.011

POLR2C (UniProt P19387)
inactive: IRAK-1-4 Inhibitor I -0.041 | ibrutinib -0.025 | [1] 0.227 | ralimetinib 0.102 | [2] 0.003 | [3] 0.058 | [4] 0.042 | pinometostat 0.065 | [5] -0.016 | [6] -0.025

PISD (UniProt Q9UG56)
inactive: IRAK-1-4 Inhibitor I -0.013 | ibrutinib -0.038 | [1] -0.068 | ralimetinib 0.02 | [2] -0.066 | [3] 0.001 | [4] 0.005 | pinometostat -0.013 | [5] -0.039 | [6] 0.147

PURA (UniProt Q00577)
Chain of UniProt Q00577 (Q00577 whole entry, looked up): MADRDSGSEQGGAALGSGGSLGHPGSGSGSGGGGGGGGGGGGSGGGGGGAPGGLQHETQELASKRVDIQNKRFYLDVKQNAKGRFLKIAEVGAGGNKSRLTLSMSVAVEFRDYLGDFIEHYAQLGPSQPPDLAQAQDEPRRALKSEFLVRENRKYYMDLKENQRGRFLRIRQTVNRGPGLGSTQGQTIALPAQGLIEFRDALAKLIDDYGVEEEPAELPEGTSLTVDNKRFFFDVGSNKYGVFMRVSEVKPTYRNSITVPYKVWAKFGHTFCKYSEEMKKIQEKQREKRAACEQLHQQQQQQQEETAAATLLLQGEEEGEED
inactive: IRAK-1-4 Inhibitor I -0.151 | ibrutinib 0.096 | [1] 0.169 | ralimetinib 0.064 | [2] 0.276 | [3] 0.129 | [4] 0.079 | pinometostat 0.087 | [5] -0.005
active: [6] -0.792

PGGHG (UniProt Q32M88)
inactive: IRAK-1-4 Inhibitor I 0.018 | ibrutinib 0.045 | [1] -0.013 | ralimetinib 0.136 | [2] 0.05 | [3] 0.044 | [4] 0.008 | pinometostat -0.054 | [5] -0.124 | [6] -0.027

PIGG (UniProt Q5H8A4)
Chain of UniProt Q5H8A4 (Q5H8A4 whole entry, looked up): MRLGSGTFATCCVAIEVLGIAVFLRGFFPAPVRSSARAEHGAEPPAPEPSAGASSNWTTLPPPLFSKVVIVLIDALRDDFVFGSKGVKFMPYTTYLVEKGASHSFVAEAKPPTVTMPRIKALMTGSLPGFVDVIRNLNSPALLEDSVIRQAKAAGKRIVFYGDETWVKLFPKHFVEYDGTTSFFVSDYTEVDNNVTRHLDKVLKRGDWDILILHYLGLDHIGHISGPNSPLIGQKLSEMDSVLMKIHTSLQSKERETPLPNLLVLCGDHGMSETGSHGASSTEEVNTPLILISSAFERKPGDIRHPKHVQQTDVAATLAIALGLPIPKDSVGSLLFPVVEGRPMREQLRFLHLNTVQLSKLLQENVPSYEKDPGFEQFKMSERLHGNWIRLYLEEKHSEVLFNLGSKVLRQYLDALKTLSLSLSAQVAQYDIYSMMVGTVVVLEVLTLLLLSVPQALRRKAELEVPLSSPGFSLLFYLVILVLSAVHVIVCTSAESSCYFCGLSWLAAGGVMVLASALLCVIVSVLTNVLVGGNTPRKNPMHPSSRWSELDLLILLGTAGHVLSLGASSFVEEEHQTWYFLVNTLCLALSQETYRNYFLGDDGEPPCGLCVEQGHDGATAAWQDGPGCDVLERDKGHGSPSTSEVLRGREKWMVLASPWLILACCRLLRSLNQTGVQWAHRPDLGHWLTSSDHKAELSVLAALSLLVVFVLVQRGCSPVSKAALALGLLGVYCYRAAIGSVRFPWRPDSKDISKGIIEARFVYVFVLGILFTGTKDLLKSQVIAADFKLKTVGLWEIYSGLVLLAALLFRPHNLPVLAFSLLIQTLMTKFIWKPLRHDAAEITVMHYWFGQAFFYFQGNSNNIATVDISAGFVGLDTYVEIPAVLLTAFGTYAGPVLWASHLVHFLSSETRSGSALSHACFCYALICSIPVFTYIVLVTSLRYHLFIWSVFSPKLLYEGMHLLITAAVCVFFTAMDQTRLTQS
inactive: IRAK-1-4 Inhibitor I 0.004 | ibrutinib -0.039 | [1] -0.032 | ralimetinib 0.168 | [2] 0.015 | [3] -0.046 | [4] 0.005 | pinometostat 0.027 | [5] 0.011 | [6] 0.018

PNPLA4 (UniProt P41247)
Chain of UniProt P41247 (P41247 whole entry, looked up): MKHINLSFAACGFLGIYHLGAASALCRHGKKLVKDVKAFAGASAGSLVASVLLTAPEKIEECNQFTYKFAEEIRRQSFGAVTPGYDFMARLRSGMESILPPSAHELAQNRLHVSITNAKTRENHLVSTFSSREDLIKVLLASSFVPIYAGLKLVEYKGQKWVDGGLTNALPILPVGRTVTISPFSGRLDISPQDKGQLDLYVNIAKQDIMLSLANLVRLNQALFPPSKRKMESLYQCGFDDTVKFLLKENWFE
inactive: IRAK-1-4 Inhibitor I -0.094 | ibrutinib 0.012 | [1] 0.005 | ralimetinib -0.022 | [3] 0.115 | [4] 0.209 | pinometostat 0.049 | [5] 0.054 | [6] -0.025

PIK3CB (UniProt P42338)
inactive: IRAK-1-4 Inhibitor I -0.051 | ibrutinib -0.049 | [1] 0.082 | ralimetinib 0.013 | [2] -0.082 | [3] -0.082 | [4] 0.02 | pinometostat -0.069 | [5] -0.026 | [6] 0.041

PIK3CD (UniProt O00329)
inactive: IRAK-1-4 Inhibitor I 0.005 | ibrutinib -0.137 | [1] 0.237 | ralimetinib 0.032 | [2] -0.391 | [3] 0.104 | [4] 0.116 | pinometostat -0.024 | [6] 0.259

PATL1 (UniProt Q86TB9)
inactive: IRAK-1-4 Inhibitor I -0.026 | ibrutinib -0.173 | [1] -0.312 | ralimetinib 0.079 | [2] -0.024 | [3] -0.298 | [4] 0.033 | pinometostat 0.143 | [6] 0.038

QRSL1 (UniProt Q9H0R6)
inactive: IRAK-1-4 Inhibitor I 0.016 | ibrutinib 0.023 | [1] -0.025 | ralimetinib 0.001 | [2] -0.071 | [4] -0.003 | pinometostat -0.087 | [5] 0.041 | [6] 0.025
active: [3] -0.231

PSMB9 (UniProt P28065)
Chain of UniProt P28065 (P28065 whole entry, looked up): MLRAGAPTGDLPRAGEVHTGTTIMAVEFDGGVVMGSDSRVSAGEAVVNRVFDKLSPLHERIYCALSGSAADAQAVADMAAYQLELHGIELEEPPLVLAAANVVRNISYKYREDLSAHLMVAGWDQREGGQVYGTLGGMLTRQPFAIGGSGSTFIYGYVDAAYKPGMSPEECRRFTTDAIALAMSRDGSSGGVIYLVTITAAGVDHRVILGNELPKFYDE
inactive: IRAK-1-4 Inhibitor I 0.091 | ibrutinib 0.511 | [1] 0.031 | [2] -0.01 | [3] 0.205 | pinometostat 0.069

PDE6D (UniProt O43924)
Chain of UniProt O43924 (O43924 whole entry, looked up): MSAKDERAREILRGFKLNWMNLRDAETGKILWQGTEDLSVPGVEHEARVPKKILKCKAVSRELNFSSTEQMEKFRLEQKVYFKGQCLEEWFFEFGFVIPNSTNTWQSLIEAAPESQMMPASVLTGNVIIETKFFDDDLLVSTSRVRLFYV
inactive: IRAK-1-4 Inhibitor I 0.037 | ibrutinib 0.086 | [1] -0.051 | [2] 0.003 | [3] 0.164 | pinometostat 0.017 | [5] -0.016 | [6] -0.01

PARN (UniProt O95453)
inactive: IRAK-1-4 Inhibitor I 0.002 | ibrutinib -0.047 | [1] -0.092 | ralimetinib -0.013 | [2] -0.02 | [3] -0.025 | [4] 0.018 | pinometostat -0.018 | [5] 0.01 | [6] 0.033

PDE4A (UniProt P27815)
Chain of UniProt P27815 (P27815 whole entry, looked up): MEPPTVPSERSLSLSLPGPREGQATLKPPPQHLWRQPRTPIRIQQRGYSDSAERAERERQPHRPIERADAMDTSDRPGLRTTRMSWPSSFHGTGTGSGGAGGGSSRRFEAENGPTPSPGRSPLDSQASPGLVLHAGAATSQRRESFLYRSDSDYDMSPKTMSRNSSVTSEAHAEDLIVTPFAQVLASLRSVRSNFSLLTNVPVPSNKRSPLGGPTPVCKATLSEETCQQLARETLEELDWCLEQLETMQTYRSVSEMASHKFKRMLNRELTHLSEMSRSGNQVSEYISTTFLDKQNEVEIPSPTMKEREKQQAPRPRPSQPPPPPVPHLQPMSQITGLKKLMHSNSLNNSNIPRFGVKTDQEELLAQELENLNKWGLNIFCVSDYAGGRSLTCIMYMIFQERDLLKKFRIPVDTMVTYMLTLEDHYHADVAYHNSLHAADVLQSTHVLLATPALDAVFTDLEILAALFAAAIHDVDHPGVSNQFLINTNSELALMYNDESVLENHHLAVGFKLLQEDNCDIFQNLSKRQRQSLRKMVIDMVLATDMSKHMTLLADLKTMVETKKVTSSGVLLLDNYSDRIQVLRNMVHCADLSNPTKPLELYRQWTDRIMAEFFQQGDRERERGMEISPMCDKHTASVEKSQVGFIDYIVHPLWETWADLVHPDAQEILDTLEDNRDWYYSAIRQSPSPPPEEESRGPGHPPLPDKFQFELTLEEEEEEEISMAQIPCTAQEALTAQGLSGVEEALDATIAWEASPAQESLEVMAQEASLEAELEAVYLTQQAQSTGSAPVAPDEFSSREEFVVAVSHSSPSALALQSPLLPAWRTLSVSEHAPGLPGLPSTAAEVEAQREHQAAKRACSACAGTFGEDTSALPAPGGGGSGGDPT
inactive: IRAK-1-4 Inhibitor I 0 | ibrutinib 0.249 | [1] 0.077 | ralimetinib -0.056 | [2] 0.106 | [3] 0.029 | [4] 0.04 | pinometostat 0.019 | [6] -0.077

PSMD11 (UniProt O00231)
Chain of UniProt O00231 (O00231 whole entry, looked up): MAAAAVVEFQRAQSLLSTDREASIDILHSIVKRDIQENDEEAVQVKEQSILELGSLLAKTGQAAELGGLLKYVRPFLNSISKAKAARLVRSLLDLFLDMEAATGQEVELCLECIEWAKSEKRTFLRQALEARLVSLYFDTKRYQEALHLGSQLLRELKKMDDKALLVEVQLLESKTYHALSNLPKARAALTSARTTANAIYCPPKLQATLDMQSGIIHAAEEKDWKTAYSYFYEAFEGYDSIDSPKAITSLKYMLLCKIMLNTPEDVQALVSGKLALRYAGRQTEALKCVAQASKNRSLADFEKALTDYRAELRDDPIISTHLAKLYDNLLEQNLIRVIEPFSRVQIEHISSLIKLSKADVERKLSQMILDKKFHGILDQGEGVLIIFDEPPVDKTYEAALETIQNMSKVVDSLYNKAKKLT
active: [4] -0.263
inactive: IRAK-1-4 Inhibitor I -0.048 | ibrutinib 0 | [1] 0.086 | ralimetinib 0.076 | [2] 0 | [3] -0.001 | pinometostat 0.029 | [5] 0.011 | [6] 0.037

PPT1 (UniProt P50897)
active: [3] -0.406
inactive: IRAK-1-4 Inhibitor I 0.041 | ibrutinib 0.049 | [1] 0.008 | ralimetinib -0.072 | [2] 0.039 | [4] 0.048 | pinometostat -0.036 | [5] 0.018 | [6] -0.06

PFAS (UniProt O15067)
inactive: IRAK-1-4 Inhibitor I -0.055 | ibrutinib 0.065 | [1] -0.217 | ralimetinib -0.003 | [2] 0.02 | [3] 0.131 | [4] -0.055 | pinometostat -0.02 | [5] 0.039 | [6] 0.17

PSMD2 (UniProt Q13200)
active: [4] -0.296
inactive: IRAK-1-4 Inhibitor I -0.08 | ibrutinib -0.035 | [1] 0.039 | ralimetinib 0.018 | [2] 0.021 | [3] 0.039 | pinometostat 0.019 | [5] 0.04 | [6] -0.036

PARP16 isoform 3 (UniProt Q8N5Y8)
inactive: IRAK-1-4 Inhibitor I -0.036 | ibrutinib -0.13 | [1] -0.003 | [2] 0.032 | [3] -0.012 | pinometostat -0.097 | [5] -0.009 | [6] -0.027

PSMD12 (UniProt O00232)
active: [4] -0.251
inactive: IRAK-1-4 Inhibitor I -0.055 | ibrutinib -0.022 | [1] 0.03 | ralimetinib 0.004 | [2] -0.01 | [3] 0 | pinometostat 0.03 | [5] 0.007 | [6] 0.015

PPID (UniProt Q08752)
Chain of UniProt Q08752 (Q08752 whole entry, looked up): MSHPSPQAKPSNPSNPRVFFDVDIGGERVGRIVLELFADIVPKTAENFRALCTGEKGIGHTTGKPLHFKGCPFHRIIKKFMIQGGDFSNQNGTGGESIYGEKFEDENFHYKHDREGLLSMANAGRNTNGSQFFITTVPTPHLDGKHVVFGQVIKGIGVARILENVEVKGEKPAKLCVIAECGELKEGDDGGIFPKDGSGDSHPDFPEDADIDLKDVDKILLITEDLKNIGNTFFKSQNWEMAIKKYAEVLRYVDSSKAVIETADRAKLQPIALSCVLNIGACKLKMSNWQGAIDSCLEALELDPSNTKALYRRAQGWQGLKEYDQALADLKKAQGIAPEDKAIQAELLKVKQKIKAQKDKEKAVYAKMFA
inactive: IRAK-1-4 Inhibitor I -0.141 | ibrutinib -0.057 | [1] -0.013 | ralimetinib 0.103 | [2] -0.152 | [3] -0.238 | [4] 0.053 | pinometostat 0.105 | [5] -0.006 | [6] 0.022

PJA2 (UniProt O43164)
inactive: IRAK-1-4 Inhibitor I 0.061 | ibrutinib 0.023 | [1] 0.091 | ralimetinib -0.004 | [2] -0.02 | [3] -0.013 | [4] 0.169 | pinometostat -0.005 | [5] 0.05
active: [6] -0.308

PI4K2B (UniProt Q8TCG2)
Chain of UniProt Q8TCG2 (Q8TCG2 whole entry, looked up): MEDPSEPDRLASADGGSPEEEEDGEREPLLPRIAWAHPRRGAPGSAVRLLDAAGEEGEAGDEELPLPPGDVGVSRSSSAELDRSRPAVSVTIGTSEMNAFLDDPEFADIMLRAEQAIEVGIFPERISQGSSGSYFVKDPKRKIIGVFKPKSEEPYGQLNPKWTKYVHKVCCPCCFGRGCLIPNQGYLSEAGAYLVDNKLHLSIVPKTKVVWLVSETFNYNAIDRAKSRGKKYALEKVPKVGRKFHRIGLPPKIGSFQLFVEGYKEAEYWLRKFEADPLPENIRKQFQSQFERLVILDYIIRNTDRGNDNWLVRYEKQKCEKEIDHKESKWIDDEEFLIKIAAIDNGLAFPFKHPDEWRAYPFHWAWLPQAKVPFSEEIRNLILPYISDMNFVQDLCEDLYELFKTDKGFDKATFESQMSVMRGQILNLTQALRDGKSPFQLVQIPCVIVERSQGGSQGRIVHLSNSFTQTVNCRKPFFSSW
inactive: IRAK-1-4 Inhibitor I 0.035 | ibrutinib -0.004 | [1] 0.042 | ralimetinib -0.04 | [3] -0.131 | [4] -0.017 | pinometostat 0.053 | [5] 0.135 | [6] 0.003

PCF11 (UniProt O94913)
inactive: IRAK-1-4 Inhibitor I 0.002 | ibrutinib -0.255 | [1] -0.093 | ralimetinib -0.104 | [4] -0.083 | pinometostat -0.058

PRKD3 (UniProt O94806)
active: [1] -2.06
inactive: IRAK-1-4 Inhibitor I 0.189 | ibrutinib 0.059 | ralimetinib -0.089 | [3] -0.129 | [4] 0.06 | pinometostat 0.266
